Sampled rows, rich in hits. Any-hit rate of the full collection: about 5.7%.
hgDAF-12 ag – hgDAF-12 agonism, primary luciferase screen; activation, % at 6.8 µM; HEK293 GAL4-hgDAF12 UAS-luciferase reporter, agonist luminescence; normalized to butyrate control; 1.8% of 370,000 active;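 active = activation above a cutoff set at the mean of all screened compounds plus 3 SD, cut at about 10% in these data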;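 note: 0% = DMSO wells and 100% = sodium butyrate wells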
DAX1 inh-1 – inhibits human nuclear receptor DAX1; HEK293 Gal4-DAX1 luciferase reporter, luminescence; inhibition, % at 6.75 µM; 0.99% of 340,000 active;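 active = inhibition above the mean over all tested compounds plus 3 SD, cut at about 4.2% in these data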;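 note: 0% = DAX1-transfected cells with DMSO and 100% = empty-vector control cells with DMSO; inhibition shows as a rise in luminescence from relieved DAX1 repression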
AHR activator – activates the human aryl hydrocarbon receptor; P35869; AHR-responsive luciferase reporter cells, luminescence; activation, % at 5 µM; 2.5% of 320,000 active; in the data active = activation above about 47%;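 note: 0% = vehicle wells and 100% = reference agonist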
Target sequence (P35869 whole entry, looked up): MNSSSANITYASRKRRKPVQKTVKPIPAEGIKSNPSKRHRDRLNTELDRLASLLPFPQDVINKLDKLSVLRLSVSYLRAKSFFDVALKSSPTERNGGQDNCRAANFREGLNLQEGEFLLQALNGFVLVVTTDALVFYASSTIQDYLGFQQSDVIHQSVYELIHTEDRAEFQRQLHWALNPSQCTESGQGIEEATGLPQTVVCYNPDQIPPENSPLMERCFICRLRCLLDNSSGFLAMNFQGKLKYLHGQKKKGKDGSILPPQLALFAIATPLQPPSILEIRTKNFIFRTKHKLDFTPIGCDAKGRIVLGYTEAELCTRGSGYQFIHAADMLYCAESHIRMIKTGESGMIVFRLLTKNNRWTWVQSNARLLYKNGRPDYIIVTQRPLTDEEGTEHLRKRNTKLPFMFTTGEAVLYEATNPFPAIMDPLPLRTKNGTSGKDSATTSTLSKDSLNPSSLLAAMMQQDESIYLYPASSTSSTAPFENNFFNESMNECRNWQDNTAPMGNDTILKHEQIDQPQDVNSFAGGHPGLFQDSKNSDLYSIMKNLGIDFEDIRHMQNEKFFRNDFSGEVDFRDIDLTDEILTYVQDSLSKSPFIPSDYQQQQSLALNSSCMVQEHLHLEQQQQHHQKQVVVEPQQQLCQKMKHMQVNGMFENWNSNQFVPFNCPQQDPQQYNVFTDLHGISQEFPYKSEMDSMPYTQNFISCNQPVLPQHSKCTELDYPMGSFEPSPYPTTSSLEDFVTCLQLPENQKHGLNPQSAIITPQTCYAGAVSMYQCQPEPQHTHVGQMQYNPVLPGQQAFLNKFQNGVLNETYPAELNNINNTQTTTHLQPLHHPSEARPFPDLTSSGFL
DAX1 inh-2 – DAX1 (NR0B1) inhibition, primary screen. HEK293T StAR-luciferase reporter, SF-1/DAX-1 repression relief. inhibition, % at 6.8 µM. 1.1% of 370,000 active;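 active = inhibition above the mean over all tested compounds plus 3 SD, cut at about 3.6% in these data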;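 note: 0% = DAX-1 cells with DMSO and 100% = cells lacking DAX-1 with DMSO; higher inhibition means more luminescence from relief of DAX-1 repression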
hcDAF12 agonist – activates DAF-12 receptor from parasite H. contortus | AID 652067 | 1.4% of 370,000 active | activation, % at 6.8 µM | HEK293 hcDAF-12 lit1-tk-luc reporter, luminescence; 0% DMSO, 100% Δ7-dafachronic acid;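 active = activation above the mean of all tested compounds plus 3 SD, cut at about 5.5% in these data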;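 note: 100% = response to 3 µM Δ7-dafachronic acid high control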
ssDAF12 agonist – activates DAF-12 receptor from parasite S. stercoralis | 1% of 370,000 active | HEK293 ssDAF-12/GRIP1 lit1-tk-luc reporter, luminescence; % of 3 µM dafachronic acid response | activation, % at 6.8 µM;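 active = activation above the mean over all tested compounds plus 3 SD, cut at about 0.9% in these data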;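 note: 0% = DMSO-only wells and 100% = 3 µM delta7-dafachronic acid wells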
* = called active by the depositor; / = no result shown.

SMILES | hgDAF-12 ag | DAX1 inh-1 | AHR activator | DAX1 inh-2 | hcDAF12 agonist | ssDAF12 agonist
Cc1cc2c(cc1C)-n1nnnc1C(N1CCN(c3ccccn3)CC1)C(c1ccc3c(c1)OCO3)=N2 (configuration not stated) | 8 | / | / | 1 | 6.3* | 0
Cc1ccc(C2=NN(CCC(=O)NCc3ccc4c(c3)OCO4)C(=O)CC2)cc1 | 0 | -1 | 15 | 0 | 1 | -2
COc1ccc(-c2ccc3c(c2)S(=O)(=O)c2cccc(C(=O)N4CCN(c5c(Cl)cncc5Cl)CC4)c2C3=O)cc1OC | -2 | 0 | 2 | -1 | 0 | -2
Cc1ccc(S(=O)(=O)N2CCC(C(=O)NCc3ccccc3CN3CCCC3)CC2)cc1 | -1 | 0 | -1 | -1 | 0 | -1
COc1ccc2nc(/N=C/c3c(C)[nH]n(-c4ccc(C)cc4)c3=O)sc2c1 | 5 | 0 | 52* | 2 | 5.6* | 0
COc1ccc(CN2CN(S(=O)(=O)c3cccs3)c3nc4ccccc4nc32)cc1 | 13* | 2 | 4 | 1 | 2 | 0
CCc1ccccc1NC(=O)NCc1ccc2c(c1)OCO2 | 1 | 1 | 68* | 0 | 1 | -1
COCCNc1ccc(N2C(=O)C3CCCCC3C2=O)cc1[N+](=O)[O-] (configuration not stated) | 3 | 4.6* | 6 | 0 | -2 | -1
CC1(C)Cc2c(sc3nc(-c4ccccc4)n(N)c(=O)c23)CO1 | 1 | 0 | -1 | 2 | 2 | -1
COc1cccc(-c2sc3ccc(OC)cc3c2-c2cnc(N3CCOCC3)nc2)c1 | 11* | / | / | 2 | -1 | -1
CSc1ncccc1C(=O)OCC(=O)NCc1ccc2c(c1)OCO2 | -3 | 1 | -4 | 0 | 0 | -2
O=C(OCc1ccc([N+](=O)[O-])cc1)c1ccc2ccccc2n1 | 0 | -2 | 7 | 0 | 4 | -1
COc1ccc(NS(=O)(=O)c2cc(NC(=O)[C@@H](NC(=O)c3ccccc3)C(C)C)ccc2C)cc1 | -2 | 0 | 0 | 0 | -1 | -2
CCOc1ccccc1NC(=O)CSc1nnc2ccc(-c3cccnc3)nn12 | 0 | 4 | 49* | 2 | 2 | 0
COc1ccc(Nc2c([N+](=O)[O-])ccc3c2=NC2(CCCCC2)N=3)cc1 | -2 | 0 | 42 | 0 | -1 | -2
CCOC(=O)c1c(C)[nH]c(C(=O)NCc2ccccn2)c1C | 5 | 1 | 6 | 4.1* | 0 | 0
O=C(NC(=S)NC1CCCC1)c1ccccc1 | 13* | 1 | 14 | 3.9* | 4 | 0
CCc1ccc(N(CC(=O)NCc2ccc(F)cc2)C(=O)c2csnn2)cc1 | 4 | 1 | 3 | 0 | -1 | -1
O=C(Nc1ccc([N+](=O)[O-])cc1)c1ccc(S(=O)(=O)N2CCCC2)cc1 | -3 | -2 | -1 | 0 | -3 | -2
CCN(CC)c1ccc(S(=O)(=O)N2CCOCC2)cc1NC(=O)CSc1nncs1 | / | 1 | 2 | / | / | /
Cc1ccc(-c2nnc(SCC(=O)N3CC(C)CC(C)C3)o2)cc1C (configuration not stated) | -3 | 2 | 2 | 0 | -1 | -2
O=C(NC1CC1)C(=O)c1c[nH]c2ccccc12 | 1 | 1 | 63* | -2 | 0 | -1
Oc1cccc(N2CCN(c3cccc(O)c3)CC2)c1 | 9 | / | / | 1 | 2 | 0.9*
Cc1ccc(C(=O)N2CCN(c3ccc(N4CCOCC4)nn3)CC2)cc1 | 1 | -1 | -3 | 0 | 1 | -1
COc1cc(OC)cc(-c2c(C#Cc3ccsc3)c3cc(-c4ccc5[nH]ccc5c4)ccc3n2C)c1 | 3 | 1 | 8 | -1 | -1 | -1
SMILES | hgDAF-12 ag | DAX1 inh-1 | AHR activator | DAX1 inh-2 | hcDAF12 agonist | ssDAF12 agonist
O=C1C2C3C=CC(C3)C2C(=O)N1Nc1c(Cl)cc(Cl)cc1Cl (configuration not stated) | -1 | 0 | -1 | -1 | 2 | -1
COc1ccc2c(-c3cccnc3)cc(=O)[nH]c2c1 | -1 | -2 | 78* | 0 | -2 | -1
Cc1ccc(OCc2nnnn2-c2ccccc2)cc1 | 2 | -2 | 3 | -1 | -1 | -2
O=C(NCc1ccc2c(c1)CCO2)Nc1ccccc1 | 12* | 3 | 0 | 2 | 0 | -1
O=C(CN1CCOCC1)Nc1c2c(nc3ccccc13)N(Cc1ccccc1)CC2 | -1 | 0 | 55* | 0 | 1 | -1
Cc1cc(NS(=O)(=O)c2ccc(Nc3nc(-c4ccc(C)c(C)c4)cs3)cc2)no1 | 2 | 0 | 0 | 0 | -2 | -1
O=C(CSc1nnnn1C1CCCC1)NCCc1ccccc1 | 5 | 5.3* | 7 | 1 | 0 | -1
COc1ccc(CCNC(=O)C(=O)c2c[nH]c3ccccc23)cc1OC | -1 | 1 | / | 0 | 1 | -2
Cn1nc(C(=O)NC2CCC(O)CC2)c2ccccc2c1=O (configuration not stated) | 0 | 2 | 0 | -1 | -1 | 0
O=C(C(=O)N1CCCc2ccccc21)c1c[nH]c2ccccc12 | 0 | -1 | 50* | 0 | 4 | 0
C=C(C)Cn1c2ccc(NC(=O)CCc3cccc(Cl)c3)cc2c(=O)n1C | -2 | / | / | 0 | -2 | -2
CCCCNC(=O)Nc1nnc(-c2ccccc2)o1 | 2 | 0 | 38 | 0 | -1 | -1
COc1ccc(-c2nc(-c3cccs3)c(-c3cccs3)[nH]2)cc1OC | -1 | -2 | 50* | -2 | -4 | -2
N#Cc1c(NC(=O)c2ccc(Cn3cc(Br)cn3)o2)sc2c1CCCCCC2 | -1 | -1 | 70* | -1 | -1 | -1
OC1COC(OCC2OC(OCc3ccccc3)C(O)C(O)C2O)C(O)C1O (configuration not stated) | -1 | 0 | 0 | 0 | 0 | -1
O=C1c2ccccc2-c2onc3ccc(NCCCn4ccnc4)c1c23 | / | / | 60* | / | / | /
Cc1ccc2cc3c(NC(=O)C(C)C)nn(C)c3nc2c1 | -2 | 0 | 66* | 0 | 0 | -1
O=C(CSCC(=O)NCc1ccco1)NCc1ccco1 | 0 | 1 | -2 | -1 | -2 | -1

From PubChem BioAssay
